According to PubChem BioAssay AID1852 (Sanford-Burnham Center for Chemical Genomics, 2009):
Out of some 2,500 compounds screened, about 1,100 (44%) were called active. The set was probably picked from earlier hits. The list shows a part of the results. Unmarked numbers belong to inactive results.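 Rule for the calls: active = inhibition above 50% at 4 µM in the single-point screen; inactive = inhibition of 50% or less.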

Experiment: TNF-a-driven NF-kB reporter inhibitors, primary screen, selectivity assay for NOD1/NOD2 signaling inhibitor project, cell-based, HEK293T NF-kB-Luc, luminescence (AID 1852)
Settings: TNF-a induced, 14 h, at 4 µM, stronger effect = higher value

Row | Structure (SMILES) | inhibition
1 | COc1ccccc1Nc1nc(N)nc(CCl)n1 | 28%
2 | CCCCc1c(C)c(C#N)c2[nH]c3ccccc3n2c1=O | 44.9%
3 | Cc1ccc(CNC(=O)[C@H](C)[C@H]2C[C@]2(C)[C@H](NC(=O)OCc2ccccc2)c2ccccc2)o1 | 1.6%
4 | O=C(CN1CCc2cc3c(cc2C1)OCCCO3)Nc1c(F)cccc1F | -3.8%
5 | COc1ccc(CCNc2ncnc3c2oc2ccccc23)cc1OC | 54.8% (active)
6 | O=C(c1cnn(C(=O)c2ccc(O)cc2)c1)c1ccccc1O | 9.9%
7 | Cc1ccc(NC(=O)CSc2nc(C)c(Cc3ccccc3)c(=O)[nH]2)cc1 | 20%
8 | COc1ccc(-n2c(C)cc(C(=O)CSc3nnc(-c4cccs4)o3)c2C)cc1 | 71.7% (active)
9 | O=C(CCN1C(=O)c2ccc([N+](=O)[O-])cc2C1=O)Nc1ccc(O)cc1C(=O)O | -3.9%
10 | COc1cc(OC)c(OC)cc1/C=C1\CCC/C(=C\c2cc(OC)c(OC)cc2OC)C1=O | 41.8%
11 | C#Cc1ccc([C@@H]2C=C(C(=O)N3CCN(Cc4ccccc4)CC3)O[C@H](OCCCCO)C2)cc1 | 61.3% (active)
12 | CCN1/C(=C/c2ccc3cc(C)ccc3[n+]2CC)Sc2cc(C)ccc21 | 48.9%
13 | CCOc1ccccc1-n1c(SCC(=O)Nc2ccccc2C(=O)O)nc2ccccc2c1=O | -2.7%
14 | O=C(NCc1cccs1)c1nc2c(nnn2Cc2ccccc2Cl)c(=O)[nH]1 | 98.2% (active)
15 | CCCCN(CC)S(=O)(=O)c1ccc(C(=O)Nc2nnc(-c3cccs3)o2)cc1 | 59.1% (active)
16 | Cc1nc(SCCC(=O)O)c2cc(-c3ccccc3)sc2n1 | 48.4%
17 | Cc1oc(-c2cc(F)ccc2F)nc1CN1CCN(c2ncnc3ccccc23)CC1 | 104% (active)
18 | COc1ccc(C(C(=O)NC2CCCCC2)N(C(=O)CCl)c2ccc(OC)cc2)cc1 (configuration not stated) | 40.2%
19 | Cc1c(-c2ccccc2)oc2c(C(=O)N3CCN(c4ccc([N+](=O)[O-])cc4)CC3)cccc2c1=O | 60.9% (active)
20 | CCc1ccc(CN(C)C(=O)CCc2nc3ccccc3n(-c3ccc(OC)cc3)c2=O)cc1 | 41.1%
21 | O=C(CCl)N(c1ccccc1)c1ccccc1 | 63.7% (active)
22 | COc1ccc2[nH]c(=O)c(CN(Cc3cccnc3)S(=O)(=O)c3ccccc3F)cc2c1 | 50.9% (active)

Row | Structure (SMILES) | inhibition
23 | COc1ccc(N2CCN(S(=O)(=O)c3ccc4c(c3)NC(=O)C(C)S4)CC2)cc1 (configuration not stated) | 23.6%
24 | O=C(OCn1ncc(Br)c(Br)c1=O)c1ccc(F)cc1 | 86.5% (active)
25 | CN1/C(=C\C=[N+](C)c2ccccc2)C(C)(C)c2ccccc21 | 49.5%
26 | Cc1ccc(CNC(=O)C2CCCN(S(=O)(=O)c3cccc4nonc34)C2)cc1 (configuration not stated) | 43.1%
27 | COc1cccc(C(=O)Nc2nc(-c3ccccc3)c(-c3ccccc3)o2)c1 | 81.3% (active)
28 | Cc1[nH]n(-c2nc(-c3ccc(Cl)cc3)cs2)c(=O)c1N=Nc1ccc(O)cc1 | 48.4%
29 | COc1ccccc1-c1nnc(SCC(=O)Nc2nc(-c3ccccc3)cs2)n1C | 31.2%
30 | NC(=O)c1ccc(N2CCN(S(=O)(=O)c3ccccc3)CC2)c([N+](=O)[O-])c1 | 5.1%
31 | COc1cc(OC)c(N(C)S(=O)(=O)c2cccc(C(=O)OCC(=O)c3c[nH]c4ccccc34)c2)cc1Cl | 92.4% (active)
32 | Cn1c(=O)c([N+](=O)[O-])c(N2CCN(Cc3ccc4c(c3)OCO4)CC2)c2ccccc21 | 18.3%
33 | CCNC(=O)/C(C#N)=C/c1c(N2CCN(c3ccc(OC)cc3)CC2)nc2c(C)cccn2c1=O | 15.3%
34 | CC(Oc1ccc(Br)cc1)C(=O)Nc1nc(-c2ccccn2)cs1 (configuration not stated) | 90.7% (active)
35 | O=C(CSc1ncnc2c1oc1ccccc12)N1CCCc2ccccc21 | 18.1%
36 | COc1ccc(S(=O)(=O)n2ccc(C(C)Oc3ccc(-c4ccccc4)c(F)c3)n2)cc1 (configuration not stated) | 20.1%
37 | O=c1c2c(nc3c(-c4ccc(Cl)cc4)c[nH]n13)CCCC2 | 75.3% (active)
38 | CCCCCCCCn1c2c(c(=N)c3ccccc31)CCC2 | 74.7% (active)
39 | COc1ccc(Cl)cc1/C=C/c1ccc2cccc(O)c2n1 | 47.4%
40 | CCOc1cc(C)c(Cl)cc1S(=O)(=O)n1nnc2ccccc21 | 63.8% (active)
41 | c1ccc(C2=Nn3c(nnc3-c3ccncc3)SC2)cc1 | 70.9% (active)
42 | Cc1ccc(S(=O)Cc2ccc(C(=O)N3CCN(C4CCCCC4)CC3)o2)cc1 (configuration not stated) | -23.1%
43 | CC(C)c1nc(SCC(=O)Nc2nc3c(s2)CCCC3)c2ccccc2n1 | -69.4%
44 | O=C(Nc1ccc(F)cc1)c1ccc(CN2CCc3ccccc3C2)cc1 | 87.4% (active)

Row | Structure (SMILES) | inhibition
45 | O=C(NCc1cc(Br)cc(Br)c1OC(=O)c1ccccc1[N+](=O)[O-])c1ccccc1 | -35.5%
46 | COc1cc(Nc2c3ccccc3nc3ccccc23)cc(OC)c1OC | -0.2%
47 | Cn1ncc([N+](=O)[O-])c1C(=O)Nc1cccc(Cl)c1 | 92.6% (active)
48 | Cc1ccc(-c2nc(NC(=O)c3nn(C)cc3[N+](=O)[O-])sc2C)cc1C | 33.4%
49 | O=C(c1cc(COc2cccc3cnccc23)on1)N1CCCC(CCCO)C1 (configuration not stated) | 61.6% (active)
50 | CCN1C/C(=C/c2ccc(OC)c(O)c2)C(=O)/C(=C/c2ccc(OC)c(O)c2)C1 | 101% (active)
51 | O=C(N/N=C/c1cccs1)c1n[nH]c2c1CCCC2 | 1.7%
52 | Cc1ccc(C)c(NC(=O)CSc2nc3nc(-c4cccs4)cc(C(F)(F)F)c3c(=O)[nH]2)c1 | 86.9% (active)
53 | CC1Cc2cc(-c3csc(NC(=O)Cc4cccs4)n3)ccc2N1S(C)(=O)=O (configuration not stated) | 60.6% (active)
54 | COc1cc(Br)cc(/C=C/c2ccc3cccc(O)c3n2)c1O | 0.4%
55 | O=C(O)c1ccc(N/N=C/c2ccc3nccnc3c2)cc1 | 48.6%
56 | CCCn1c(SCC(=O)Nc2nc3c(s2)CCCC3)nc2c1c(=O)n(C)c(=O)n2C | 71.4% (active)
57 | c1ccc(CNc2ncnc3scc(-c4cccs4)c23)nc1 | 57.5% (active)
58 | Cc1ccc(S(=O)(=O)Nc2ccc(Br)cc2/C=N/n2cnnc2)cc1 | 47.3%
59 | Clc1ccc(Nc2ncnc3ccc(Br)cc23)cc1 | 49.1%
60 | O=C(/C(=C/c1ccc(Cl)cc1)c1nc2ccccc2[nH]1)c1ccccc1 | 107% (active)
61 | O=C(CNc1cccc2ccccc12)N/N=C/c1ccc([N+](=O)[O-])o1 | 34%
62 | CNc1nc(-c2ccc3c(c2)CCN3S(=O)(=O)c2ccccc2)c(C)s1 | 79.2% (active)
63 | Cc1c(C(=O)OCC(=O)c2c(N)n(CC(C)C)c(=O)n(C)c2=O)oc2ccccc12 | 26.4%
64 | CCCCc1nc(N2CCN(C(=O)c3ccco3)CC2)c(C#N)c2c1CCCC2 | 29.5%
65 | CCCN(CC(=O)Nc1ccccc1C)C(=O)CCl | 93.3% (active)
66 | CC(Nc1ncnc2ccccc12)c1ccccc1 (configuration not stated) | 83.3% (active)

Row | Structure (SMILES) | inhibition
67 | O=C1NC(=O)/C(=C\c2ccc(Oc3cnccn3)cc2)S1 | -64.2%
68 | O=C(CCl)NC(Cc1ccccc1)c1ccccc1 (configuration not stated) | 21.3%
69 | COC(=O)c1cccc(NS(=O)(=O)c2cccs2)c1C | 7.7%
70 | CCCCCCCCC[n+]1cccc2c3ccccc3ccc21 | 83.9% (active)
71 | Cn1nc([N+](=O)[O-])nc1Sc1cccc2cccnc12 | 31.7%
72 | CC(=O)NC(=C(Cl)Cl)S(=O)(=O)c1ccccc1 | 42.6%
73 | Cc1ccccc1N=Nc1ccc(O)c2ncccc12 | 105% (active)
74 | O=C(CCl)Nc1cc(SCC(O)CO)cc([N+](=O)[O-])c1 (configuration not stated) | 96.6% (active)
75 | S=C(NNc1ccnc2cc(Cl)ccc12)Nc1ccccc1Cl | 64.6% (active)
76 | COc1ccccc1/C=C/C(=O)c1c2c(c(C)[nH]c1=O)CCCC2 | 80.6% (active)
77 | Cn1c(SC2=CS(=O)(=O)c3ccccc32)nc2ccccc21 | 56% (active)
78 | COc1ccc(-c2cncnc2-c2ccc(OC)cc2O)cc1 | 79.8% (active)
79 | Cc1cc(C)cc(OCC(=O)Nc2nc3ccc([N+](=O)[O-])cc3s2)c1 | 13.3%
80 | CCC(=O)Nc1cccc(C(=O)/C=C/c2cc(Br)ccc2OC)c1 | 77.3% (active)
81 | COc1ccc(/C=C2\Sc3ccc(C(=O)N4CCN(Cc5ccccc5)CC4)cc3N(C)C2=O)cc1OC | 59.1% (active)
82 | COc1ccc(Nc2nc(N)nc(CCl)n2)cc1 | 23.2%
83 | COc1ccccc1/C=C1\S/C(=N/NC(=O)c2cccc(Br)c2)NC1=O | -30.6%
84 | CC1C/C(=C\c2cccnc2)C(=O)/C(=C/c2cccnc2)C1 (configuration not stated) | 109% (active)
85 | S=C(NCCc1ccc(Cl)cc1)Nc1ccc(Cl)cc1Cl | -10.9%
86 | O=C(c1ccc2c(c1)CCN2S(=O)(=O)c1ccccc1)N1CCN(c2ccc(F)cc2)CC1 | 65.3% (active)
87 | CCC(C)Cn1c(C(C)C)nc2ccccc21 (configuration not stated) | -3%
